HCMV antiviral – human cytomegalovirus inhibition; HFF cells, HCMV-luciferase reporter, 72 h; hits give low values; activity change, negative = inhibition, % at 57.5 µM; 410,000 compounds, 4.5% hits; AID 1259415; in the data active means activity change below about -60%; inconclusive means no clear call, values can overlap the other calls; inactive means above about -39%
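Two compound doses tested in HFFs infected with HCMV-luciferase, MOI 1 PFU/cell, 72 h at 37C. Lysate luminescence read with OneGlo; data normalized against buffer-only and 10uM Salinomycin inhibitor controls.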
Lassa entry inh – inhibitors of Lassa virus binding or cell entry; Lassa virus pseudotype entry inhibition, cell reporter; Potency, µM (titrated, usually from 37.9 µM), without a hit: top-dose activity change, negative = inhibition, hits mostly inhibitors; 300,000 compounds, 1.2% hits; AID 540256; calls by dose curve; tested in HEK293 cells; further: potency means the concentration at half of the fitted maximal effect; nearly all actives have a fitted effect of over 50% in size
MARV entry inh – blocks Marburg virus binding to or entry into cells. Marburg virus pseudotyped entry inhibition, cell reporter. AID 540276. Potency, µM (highest dose often 37.8 µM), for the others: top-dose activity change, negative = inhibition, actives largely listed as inhibitors. 300,000 compounds, 1.8% hits; calls by dose curve; tested in HEK293 cells; further: potency means the concentration at half of the fitted maximal effect
HCV inhibitor – HCV inhibition | Huh7.5.1 HCVcc-Cre infection, luciferase reporter, 44 h | Potency, µM (highest dose often 41.8 µM), for the others: at the top dose activity change, negative = inhibition, usual class: inhibitors | 340,000 compounds, 3.4% hits | AID 651820; active means well fitted inhibition curve with a large enough effect; inconclusive means small, poorly fitted or top-dose-only effect, or another doubt; inactive means no such curve, though single readings can be large or run the other way; further: potency means the concentration at half of the fitted maximal effect
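Reporter virus HCVcc-Cre (~0.5 moi) infects cells exposed to compound; seeding density 1,000 cells/well with 4 h settling beforehand. Luminescence, 15 sec read, taken 44 h post-infection following a 15 min RT substrate incubation.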
Vaccinia mCherry – vaccinia inhibition (mCherry reporter); Vaccinia virus mCherry reporter infection, fluorescence; Potency, µM (doses to about 36.5 µM), for inactives: at the highest dose activity change, negative = inhibition, usual class: inhibitors; 310,000 compounds, 0.63% hits; AID 720579; calls by dose curve; tested in A549 cells; further: potency means the concentration at half of the fitted maximal effect; nearly all actives have a fitted effect of over 35% in size
VACV Venus inh – inhibitors of vaccinia virus (Venus reporter); 330,000 compounds, 0.46% hits; Vaccinia virus Venus reporter expression, fluorescence; Potency, µM (top dose mostly 36.5 µM), for inactives: at the highest dose activity change, negative = inhibition, most hits filed as inhibitors; AID 720580; calls by dose curve; tested in A549 cells; further: potency means the concentration at half of the fitted maximal effect; nearly all actives have a fitted effect of over 30% in size
Active calls of the source: *; i = inactive; ? = inconclusive; nt = no result shown; [ ] = another dose, or the depositor's remark. Rows were chosen to be rich in hits. Some 7.8% of all compounds tested hit in one or more screens of this group. On the % scale 0 is the no-effect control and ±100 the full control effect.

SMILES	HCMV antiviral	Lassa entry inh	MARV entry inh	HCV inhibitor	Vaccinia mCherry	VACV Venus inh
CN(Cc1ccccc1)c1ncc(C=O)s1	-63*	-21%[46.1 µM]	?	10%	i	-19%
OC(c1ccc(F)cc1)c1nc(-c2ccccc2)cs1 (stereo not drawn)	48	nt	nt	nt	5%	-25%
CCCCN=CC1=C(O)CC(c2ccccc2)CC1=O (stereo not drawn)	-62*	-24%	?	23%	-26%	-25%
N#C/C(=C\c1c(Oc2ccc(Cl)cc2)nc2ccccn2c1=O)C(=O)NC1CCS(=O)(=O)C1 (stereo not drawn)	23	3.5µM*	?	-28%	-10%	-9%
CCCCc1nc2ccccc2c(NC(=O)CNC(C)(C)C)c1CCC	-21	15%	2%[46.1 µM]	?	-24%	-13%
CC(C)=CCN1CCN(Cc2cnc(C)s2)CC1CCO (stereo not drawn)	-9	25%	1%[46.1 µM]	5%	-4%	-1%
Cc1ccc(NC(=O)C2CCN(c3nc4ccccc4nc3C(F)(F)F)CC2)cc1C	1	17%[46.1 µM]	nt	nt	10%	2%
CCCC[C@@H](CNC)NC[C@H](NCCCCC1CCCCC1)C(C)C	-99*	nt	nt	-55%	-25%	?
COC(=O)[C@@H]1C[C@H](NC(=O)c2ccccn2)CN1Cc1cccc2ccccc12	nt	nt	nt	nt	-4%	5%
Cc1cc2c(n1-c1ccc(C(=O)NCc3ccc(OC(C)C)cc3)cc1)CCCC2	-99*	?	nt	nt	?	-27%
COc1ccc(S(=O)(=O)N2CCOC2CNC(=O)C(=O)NCCc2ccc(OC)c(OC)c2)cc1 (stereo not drawn)	-68*	?	?	?	i	-19%
Oc1ccc(/C=N/N=C(c2ccccc2)c2ccccc2)c(O)c1O	?	?	?	3%	?	-6%
O=c1c2ccccc2nc(/C=C/c2cccc3ccccc23)n1-c1ccc(F)cc1F	18	-1%[46.1 µM]	nt	nt	-15%	-17%
C=CCNC(=S)/N=c1\sccn1C	27	?	-2%	-5%	nt	nt
CC1(C(=O)NC2CCCCC2)CCC(=O)N1Cc1cccnc1 (stereo not drawn)	-82*	nt	nt	9%	i	-12%
NS(=O)(=O)c1ccc(N=Cc2c(O)[nH]c3ccc4ncsc4c23)cc1	nt	7.1µM*	nt	nt	nt	nt
CSc1cccc(NC(=O)C(C)C)c1	-8	19%	1%	-6%	i	-3%
C#CCN1CC(COCCCC)Oc2cccc(Oc3ccc(C(C)(C)C)c(C)c3)c2S1(=O)=O (stereo not drawn)	-22	nt	nt	nt	nt	nt
COCc1ccc(CN2Cc3ccccc3OC(c3ccccc3OC)C2)o1 (stereo not drawn)	nt	nt	nt	nt	-6%	5%
CC(=O)c1ccc(NC(=O)c2ccc3c(c2)N(Cc2cccc(Cl)c2)C(=O)c2ccccc2S3(=O)=O)cc1	24	6%[46.1 µM]	?	nt	-13%	-3%
Cc1ccc(-c2nn(Cc3ccccc3)cc2C(=O)N2CCN(c3ccccn3)CC2)cc1	7	nt	nt	-14%	nt	nt
CC(=O)c1ccc(NC(=O)Cn2cnc3nc4c(cc3c2=O)CC(C)CC4)cc1 (stereo not drawn)	26	14%[46.1 µM]	nt	nt	-12%	-12%
COCCNc1c2c(nc3c(-c4ccccc4)c(C)nn13)CCCC2	-33	-1%	?	?	nt	nt
COc1ccc(C(=O)C(CCCCC(CN(C)C)C(=O)c2ccc(OC)cc2)CN(C)C)cc1 (stereo not drawn)	?	?	?	3.5µM*	-15%	-26%
Cc1cccc(NC(=O)Cn2nc(N3CCN(c4ccccc4)CC3)ccc2=O)c1C	-19	?	nt	nt	-10%	6%
Cc1ccc(NS(=O)(=O)c2ccc3c(c2)NC(=O)CCS3)cc1F	-35	23%[46.1 µM]	4%[46.1 µM]	-10%	?	-19%
O=C(CCSc1ccccc1)NCC1CCCO1 (stereo not drawn)	-18	4%	5%	15%	-9%	-6%
CCN(c1cc(C)cc(C)c1)S(=O)(=O)c1nnc(NC(=O)C(C)C)s1	-77*	-20%	?	-9%	-5%	-21%
Oc1ccccc1CNCCCNCc1ccccc1O	44	?	?	2.8µM*	nt	nt
O=C(/C=C/Nc1ccc(Br)cc1F)c1ccccc1	-4	1.6µM*	1.3µM*	6%	i	-6%
